High-throughput results as filed in PubChem.
This is a sample that favours compounds with a hit; in the whole collection about 7.4% have one here.
Rab9 prom act: activators of Rab9 promoter; 320,000 compounds, 2.8% hits; Potency, µM (highest dose often 9.22 µM), for inactives: top-dose activation, negative = inhibition, actives largely listed as activators; Huh7 Rab9 promoter-luciferase reporter, luminescence, 24 h; further: % of control where 0% means no effect; nearly all actives have a fitted effect of over 60% in size
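Huh7 cells stably carrying a Rab9 promoter-luciferase reporter, 1500 cells per well in OP-MEM I with 10% FBS, treated with compound 24 hours at 37C. Luciferase activity read by luminescence after 10 minutes with Amplite reagent.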
FLuc modulator: counter-screen for miR-21 project: firefly luciferase inhibitors or activators | P08659 | purified FLuc, Km substrates, luminescence inhibition | AID 588342 | 360,000 compounds, 6.9% hits | Potency, µM (top dose mostly 57.5 µM), without a hit: at the highest dose activity change, negative = inhibition, most hits filed as inhibitors;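 further: plate controls were vehicle for no effect and reference inhibitor for full effect; nearly all actives have a fitted effect of over 55% in size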
Target sequence (P08659 whole entry, looked up): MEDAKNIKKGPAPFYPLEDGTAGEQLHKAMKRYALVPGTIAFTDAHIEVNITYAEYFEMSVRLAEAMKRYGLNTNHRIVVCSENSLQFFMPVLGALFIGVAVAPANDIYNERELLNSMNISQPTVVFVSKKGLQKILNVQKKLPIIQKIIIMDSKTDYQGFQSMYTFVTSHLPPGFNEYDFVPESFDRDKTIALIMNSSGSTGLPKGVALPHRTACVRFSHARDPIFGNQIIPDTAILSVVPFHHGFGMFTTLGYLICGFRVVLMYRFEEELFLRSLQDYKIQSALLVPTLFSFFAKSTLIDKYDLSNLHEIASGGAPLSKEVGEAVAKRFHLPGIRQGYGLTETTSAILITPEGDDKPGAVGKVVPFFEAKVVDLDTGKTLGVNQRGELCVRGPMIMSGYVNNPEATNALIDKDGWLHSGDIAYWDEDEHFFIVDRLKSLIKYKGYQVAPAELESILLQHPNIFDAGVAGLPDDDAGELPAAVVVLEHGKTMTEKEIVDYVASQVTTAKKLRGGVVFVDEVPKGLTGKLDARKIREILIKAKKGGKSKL
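Purified P. pyralis luciferase (10nM final) with 10uM D-luciferin and 10uM ATP (Km levels) in 50mM Tris acetate pH 7.5, 10mM Mg acetate, 0.01% Tween-20, 0.05% BSA; qHTS 6-point titration, ~60 µM downward; luminescence read.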
NPC1 promoter act: activators of NPC1 promoter; 320,000 compounds, 2.4% hits; Huh7 NPC1 promoter luciferase reporter, 24 h; Potency, µM (top dose mostly 9.22 µM), without a hit: at the highest dose activation, usual class: activators; further: % of control where 0% means no effect; nearly all actives have a fitted effect of over 60% in size
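Luciferase expression driven by the NPC1 promoter was measured in stably transfected Huh7 cells after a 24 h compound incubation, using a luciferase reagent and a luminescence read.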
ELG1 genotoxic: genotoxicity induction in ELG1-luciferase HEK293T cells. HEK293T ELG1-luciferase reporter, luminescence, 16 h. Potency, µM (doses to about 46 µM), without a hit: top-dose activity change, positive = activation, actives largely listed as activators. AID 504466. 330,000 compounds, 1.3% hits; further: % of control where 0% means no effect; nearly all actives have a fitted effect of over 60% in size
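Quantitative HTS format in 1536-well plates. HEK293T ELG1-luciferase reporter cells receive test compound and are incubated 16 hr at 37 °C, 5% CO2; ONE-Glo added, 30 min room temperature, then luminescence read.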
KinaseGlo FLuc: counter-screen: inhibitors of Kinase-Glo firefly luciferase; Q27757; Kinase-Glo luciferase, ATP luminescence, 8 min; Potency, µM (titrated, usually from 38.3 µM), for the others: at the highest dose activity change, negative = inhibition, actives largely listed as inhibitors; 200,000 compounds, 0.28% hits; AID 1379; further: on the % scale 0 is the no-effect control and ±100 the full control effect; nearly all actives have a fitted effect of over 60% in size
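Inhibition of Kinase-Glo luciferase light generation was assessed at 10 uM ATP in pH 7.2 imidazole buffer, with luminescence measured after eight minutes at ambient temperature.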
SMN2 splice up: SMN2 splice variant enhancement; HEK293 SMN2-luciferase splicing reporter, luminescence, 30-36 h; Potency, µM (highest dose often 46.1 µM), for the others: top-dose activity change, positive = activation, most hits filed as activators; 210,000 compounds, 2.8% hits; AID 1458; further: % of control where 0% means no effect; nearly all actives have a fitted effect of over 55% in size
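HEK293 cells carry an SMN2 […]–luciferase reporter in which exon 7 inclusion puts luciferase in frame. Cells were plated 10-12 h before compound addition, then incubated 30-36 h at 37C. ONE-Glo luminescence was read; sodium butyrate at 4.5 mM final served as control.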
Active calls of the source: *; ? = inconclusive; · = not tested or not shown; [ ] = another dose, or the depositor's remark. The call rests on the fitted dose curve; in most records, active means well fitted curve in the direction sought with a large enough effect; inconclusive means small, poorly fitted or top-dose-only effect, or another doubt; inactive means no such curve, though single readings can be large; an effect the other way counts as inactive or inconclusive. Potency means the concentration at half of the fitted maximal effect.

SMILES | Rab9 prom act | FLuc modulator | NPC1 promoter act | ELG1 genotoxic | KinaseGlo FLuc | SMN2 splice up
Cc1cc(C(=O)Nc2ccccc2C(=O)O)ccc1NC(=O)COc1cccc([N+](=O)[O-])c1 | -3% | 24µM* | -1% | 3% | 1% | ·
Cc1nc2ccccc2nc(C)c1=NOCc1cccc(F)c1 | -1% | -11% | -2% | -6% | 1% | 20µM*
COc1ccc([C@H]2Cc3cc(O)cc(O)c3C(=O)O2)cc1O | · | · | · | 5.2µM* | · | ·
COc1cccc(/C=C2\SC(=S)N(CCCC(=O)N3CCCC3)C2=O)c1 | -17% | 17µM* | -12% | -7% | · | ·
COc1ccc(/C=C/C(=O)Nc2ccc(N3CCOCC3)cc2)cc1 | -3% | -15% | 1% | -1% | -2% | -29%
COCc1nnc(NC(=O)c2cc3ccccc3o2)s1 | ? | 19µM* | ? | ? | · | ·
O=C(OCC(=O)N1CCc2ccccc2C1)c1cccs1 | -4% | 11µM* | -2% | -1% | -5% | 28%
O=C(N/N=C/c1ccc(Cl)cc1)Nc1ccccc1 | ? | 4.3µM* | ? | ? | -3% | ?
O=C(Oc1ccc2ccccc2c1Br)N1CCCCCC1 | 0.63µM* | 1.3µM* | 0.5µM* | ? | -12% | 11µM*
COc1ccc(C(=O)Nn2c(SCC(=O)NCc3ccccc3)nc3ccccc3c2=O)cc1 | 0.13µM* | 2.7µM* | 0.4µM* | 0.082µM* | -18% | ?
COc1ccc(NC(=O)CN(C)C(=O)c2cc(-c3ccc(OC)cc3)nc3ccccc23)cc1 | 13% | 8.5µM* | 10% | -27% | · | ·
Cc1ccc(NC(=O)c2cc3ccccc3oc2=N)cc1 | 0.71µM* | 0.19µM* | 0.45µM* | ? | · | ·
Cc1ccc2[nH]c3c(c2c1)CCc1cn[nH]c1-3 | ? | 11µM* | ? | 0% | -4% | 7%
CCn1c(C)cc(/C=C2/SC(=O)N(C(C)C(=O)OC)C2=O)c1C (configuration not stated) | 4µM* | 6µM* | 3.2µM* | ? | · | ·
CCn1cc2nc(SCc3cccc(OC)c3)n(Cc3ccc(Cl)cc3)c(=O)c2n1 | · | -15% | · | · | · | -1%
Cc1cc(NC(=O)CSc2cn(CCNC(=O)c3ccc(F)cc3)c3ccccc23)no1 | 0% | 17µM* | 1% | 0% | -1% | -4%
COc1ccc(C(=O)COC(=O)c2ccc3c(c2)OCCO3)c(OC)c1 | 23% | 12µM* | -2% | 14% | · | ·
COc1ccc(/C=C(\C#N)C(=O)OCC(=O)NC(C)c2ccccc2)cc1 (configuration not stated) | 3% | -2% | -2% | 1% | -2% | 3%
OCc1cn(-c2ccccc2)nc1-c1ccc(Br)cc1 | ? | 17µM* | ? | ? | · | ·
CC(=O)N1CCCc2cc(S(=O)(=O)N3CCC(C(=O)NCc4ccccc4Cl)CC3)ccc21 | · | -3% | · | · | · | ·
Cn1cnnc1SCc1ccc(C(=O)N/N=C/c2cccs2)cc1 | -23% | 17µM* | 2% | 11% | -2% | ?
CC(NC(=O)c1cc2ccccn2n1)c1ccccc1 (configuration not stated) | · | 0% | · | · | · | ·
CCOc1ccccc1NC(=O)CSc1nc2cc(OC)c(OC)cc2c2nc(CCn3c(C)nc4ccccc43)nn12 | · | -2% | · | · | · | 4%
Cc1ccc(CN2CCSc3ccc(C(=O)Nc4ccc(Cl)cc4)cc32)cc1 | · | ? | · | · | · | 11µM*
O=[N+]([O-])c1cc(-c2nc(-c3ccccc3)no2)ccc1NCCc1ccccc1 | · | 4% | · | · | · | ·
SMILES | Rab9 prom act | FLuc modulator | NPC1 promoter act | ELG1 genotoxic | KinaseGlo FLuc | SMN2 splice up
CCc1ccccc1NC(=O)CSc1nc2ccccc2nc1Cc1cccc(OC)c1 | · | 5% | · | · | · | ·
COc1ccc(-c2cc(=O)c3cc(O)ccc3o2)cc1 | 1.6µM* | 1.7µM* | 1.4µM* | 5.8µM* | · | ·
COc1ccccc1N1CCN(c2ccc(=O)n(CC(=O)O)n2)CC1 | · | -3% | · | · | · | -1%
O=C(CSc1cccc[n+]1[O-])Nc1cc2c(cc1Cl)C(=O)c1ccccc1C2=O | ? | 11µM* | ? | 16% | 10% | 11µM*
Cc1ccc2nc(NC(=O)COc3ccc(F)cc3)sc2c1 | · | 2% | · | · | · | ·
Fc1ccc(CSc2nnc(-c3ccncc3)o2)cc1 | 2% | -2% | 14% | -21% | 1% | -30%
Cc1c(-c2nc(N)nc(Nc3ccc(F)cc3)n2)oc2ccccc12 | 1.8µM* | ? | 2.2µM* | 2.3µM* | 0% | 16µM*
CCCCc1nc2c(c3c1C[C@H](C)OC3)CN(C(=O)NCCc1c[nH]c3ccccc13)CC2 | · | · | · | · | -4%[7.66 µM] | -24%[9.22 µM]
Cc1ccc(Nc2nc(N)nc(CSCCO)n2)cc1 | 2µM* | 24µM* | ? | ? | 0% | ?
CNc1oc(/C=C/c2ccccc2)nc1C#N | 3.2µM* | 2.7µM* | ? | ? | -1% | 11µM*
Cc1ccc(C(=O)Nc2ccc3c(c2)OCCO3)o1 | ? | 3µM* | ? | 3.3µM* | ? | ·
O=C1COc2ccc(-c3csc(NCC4CCCO4)n3)cc2N1 (configuration not stated) | 27% | 17µM* | 5% | 11% | -1% | -24%
NC(=O)c1c(NC(=O)c2ccccc2F)sc2c1CCCC2 | 0.89µM* | 1.9µM* | 1.6µM* | ? | · | ·
COc1ccccc1OCCNC(=O)CNC(=O)c1ccc2c(c1)OCO2 | 8% | -1% | 0% | 1% | · | ·
COc1ccc(NC(=O)CN(C)S(=O)(=O)c2ccc(C(=O)N3CCOCC3)s2)cc1 | · | -8% | · | · | · | ·
CCn1c(=O)c2cc(C(=O)N(CC(C)C)CC(C)C)sc2c2ccccc21 | · | -1% | · | · | · | -3%
COc1ccc(N=Nc2ccc(O)c3ncccc23)cc1 | -33% | -14% | -5% | 4.6µM* | · | ·
O=C(Nc1cccc(C(F)(F)F)c1)c1cc2nc(-c3ccc4c(c3)OCO4)cc(C(F)(F)F)n2n1 | · | 1% | · | · | · | -6%
CN(C(=O)COC(=O)c1cc2ccccc2cc1O)c1ccccc1 | · | · | · | 0% | · | ·
Cc1cccc(-c2nc3c4ccccc4nc(N4CCN(c5cccc(Cl)c5)CC4)n3n2)c1 | · | -3% | · | · | · | 6%
Cc1nn(-c2ccccc2)c(Cl)c1/C=N/NS(=O)(=O)c1ccc(Br)cc1 | -6% | 0% | -3% | 4% | 4% | -6%
O=C(O)CSc1nc2ccccc2o1 | 12% | -13% | 1% | 6% | -1% | -6%
COc1ccc2c(c1)[N+](=O)C(/C(C)=N/NC(N)=S)=C(C)[N+]2=O | · | · | · | · | -5%[7.66 µM] | -1%[9.22 µM]
